Measured values as given in PubChem BioAssay (Tox21).
“And” between values parts separate entries of the source, which are not always exact repeats. Equal entries are not always repeated. Records with an inconclusive call do not appear. Where a call stands in place of a potency, no number is given. Some structures have more than one record in an assay (separate samples or runs), and their calls can disagree. The source made the active and inactive calls. Unless noted, calls follow the shape of the dose curve; as a rule, active = well fitted curve in the direction sought with a large enough effect in the repeat runs; inconclusive = weak or mixed curves; inactive = no such curve, though single readings can be large; an effect the other way counts as inactive or inconclusive.

Legend:
[1] = qHTS assay to identify small molecule agonists of H2AX (AID 1224845; active = well fitted activation curve with a large enough effect in the signal ratio in the repeat runs, not every such curve was filed as active; the % refers to the signal ratio; also: potency is read from the fitted curve at half-maximal effect)
In short: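 Wild-type CHO-K1 cells plated overnight, then exposed 3 hr at 37C to compounds at 15 concentrations (0.76% DMSO). Lysed, then HTRF anti-pH2AX(S139)-cryptate/anti-H2AX-d2 detection after 24 hr at room temperature; emissions 665 and 620 nm.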

[2] = qHTS assay to identify small molecule agonists of H2AX - cell viability counter screen (AID 1224847; calls by dose curve; also: nearly all actives have a fitted effect of over 30% in size; also: potency is read from the fitted curve at half-maximal effect; as to activity change, negative = cytotoxicity: top concentration of the series differs between compounds)
In short: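 Cytotoxicity counter screen in wild-type CHO-K1 cells: a 3 hr compound treatment at 37C across 15 concentrations, followed by CellTiter-Glo luminescence to gauge viable cells.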

[3] = qHTS assay to identify small molecule antagonists of the estrogen related receptor (ERR) signaling pathway from Tox21 library (AID 1224848); also: nearly all actives have a fitted effect of over 50% in size; also: potency is read from the fitted curve at half-maximal effect
In short: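 Screening used an ERR reporter line supplied by NTP, exposed for 18 h at 37 C to library compounds delivered in DMSO. Signal was luciferase luminescence developed with ONE-Glo at room temperature for 30 min.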

[4] = qHTS assay to identify small molecule agonists of the estrogen related receptor (ERR) signaling pathway from Tox21 library (AID 1224849; calls by dose curve; also: nearly all actives have a fitted effect of over 15% in size); details: ERR reporter cell line, ONE-Glo luciferase, 18 h
In short: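 ERR reporter cell line (NTP) seeded, rested 6 h at 37 C/5% CO2, then pinned with Tox21 compounds in DMSO. After 18 h at 37 C, ONE-Glo luciferase luminescence was read following 30 min at room temperature.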

[5] = qHTS RealTime-Glo MT Cell Viability Assay in HepG2 cells - 24 hour (AID 1224867); also: nearly all actives have a fitted effect of over 50% in size; also: potency is read from the fitted curve at half-maximal effect
In short: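 qHTS, HepG2, 600 cells/well, RealTime-Glo (NanoLuc + prosubstrate) added with cells; 5 h preincubation; DMSO compound addition; 37 C; luminescence at 0/8/16/24/32/40 h.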

[6] = A CellTox Green Cytotoxicity Assay to monitor cytotoxicity in HEK293 cells - 0 hour (AID 1224869); also: nearly all actives have a fitted effect of over 50% in size
In short: (§1)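 HEK293 cells premixed with CellTox Green dye were seeded at 600 cells/well and left 5 h at 37 C/5% CO2 before pin transfer of 23 nL compound in DMSO. Fluorescence from dye bound to dead-cell DNA was read during 40 h treatment.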

[7] = qHTS RealTime-Glo MT Cell Viability Assay in HepG2 cells - 40 hour (AID 1224870); also: nearly all actives have a fitted effect of over 50% in size; also: potency is read from the fitted curve at half-maximal effect
In short: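 HepG2 cells mixed with RealTime-Glo MT reagents (NanoLuc plus cell-permeant prosubstrate) were seeded at 600 cells/well, incubated 5 h at 37 C/5% CO2, then pinned with compounds in DMSO; nonlytic luminescence tracked viability during 40 h treatment.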

[8] = A CellTox Green Cytotoxicity Assay to monitor cytotoxicity in HEK293 cells - 40 hour (AID 1224871); also: nearly all actives have a fitted effect of over 45% in size; also: potency is read from the fitted curve at half-maximal effect
In short: as §1

[9] = qHTS RealTime-Glo MT Cell Viability Assay in HEK293 cells - 32 hour (AID 1224868); also: nearly all actives have a fitted effect of over 50% in size; also: potency is read from the fitted curve at half-maximal effect; as to activity change, negative = cytotoxic: top concentration of the series differs between compounds
In short: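 Assay medium contained NanoLuc luciferase plus cell-permeant prosubstrate, added with HEK293 cells at 600 cells/well. After 5 h at 37 C/5% CO2 compounds were added; plates stayed at 37 C for 40 h with serial luminescence reads.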

[10] = qHTS assay to identify small molecule agonists of the hypoxia (HIF-1) signaling pathway (AID 1224846; active = well fitted activation curve with a large enough effect in the signal ratio in the repeat runs, not every such curve was filed as active; the % refers to the signal ratio)
In short: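 HRE-bla ME-180 cells (beta-lactamase reporter under hypoxia response element) were plated at 2,000 cells/well in medium with 0.5% dialyzed FBS, rested 5 hrs, then given compounds in DMSO for 17 hrs at 37C, 5% CO2. Reporter induction was read with CCF4-AM FRET substrate.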

Cc1cc(OCCOCC[N+](C)(C)Cc2ccccc2)ccc1C(C)(C)CC(C)(C)C
Potency [1]: inactive
Potency [2]: 100 µM (active) and 55.2 µM (active)
Potency [3]: 13.6 µM (active) and 6.68 µM (active)
activity change, positive = activation ([4]; at 42.5 µM (top of the series)): -54.7% (inactive)
activity change, positive = activation ([4]; at 92.4 µM (top of the series)): -79.5% (inactive)
Potency [5]: 15.4 µM (active) and 10.7 µM (active)
Potency [6]: inactive
Potency [7]: 12.2 µM (active) and 8.49 µM (active)
Potency [8]: 21.7 µM (active) and 23.9 µM (active)

Cc1cc(Cc2cc(C)cc(C(C)(C)C)c2O)c(O)c(C(C)(C)C)c1
Potency [1]: 56.9 µM (active) and 45 µM (active)
Potency [2]: 40.3 µM (active) and 31.8 µM (active)
Potency [3]: 27.4 µM (active) and 30.6 µM (active)
activity change, positive = activation ([4]; at 92.4 µM (top of the series)): -73.5% (inactive) and -62.7% (inactive)
Potency [5]: 49.2 µM (active) and 43.6 µM (active)
Potency [9]: 9.82 µM (active) and 15.5 µM (active)
Potency [6]: inactive
Potency [7]: 55.2 µM (active) and 49 µM (active)
Potency [8]: 43.9 µM (active) and 43.6 µM (active)

C1COC(NC(C2CC2)C2CC2)=N1
Potency [1]: inactive
Potency [2]: inactive
Potency [3]: inactive
activity change, positive = activation ([4]; at 42.5 µM (top of the series)): -1.34% (inactive)
Potency [5]: inactive
Potency [6]: inactive
Potency [7]: inactive
Potency [8]: inactive

c1ccc2c(c1)-c1cccc3c1c-2cc1ccccc13
Potency [1]: inactive
Potency [2]: 78.2 µM (active) and 89.8 µM (active)
Potency [5]: inactive
Potency [9]: inactive
Potency [6]: inactive
Potency [7]: inactive
Potency [8]: inactive

NC12CC3CC(CC(C3)C1)C2
Potency [1]: inactive
Potency [2]: inactive
Potency [5]: inactive
Potency [9]: inactive
Potency [6]: inactive
Potency [7]: inactive
Potency [8]: inactive

NC(Cc1ccc(Cl)cc1)C(=O)O (stereo unspecified)
activation (H2AX phosphorylation) [1]: -0.212% [at 0.582 µM] (inactive)
activity change, negative = cytotoxicity [2]: -0.321% [at 0.582 µM] (inactive)
activity, negative = inhibition [3]: -15% [at 0.349 µM] (inactive)
activity change, positive = activation ([4]; at 0.349 µM (top of the series)): -8.03% (inactive)
activity change, negative = cytotoxicity [5]: 0.0518% [at 0.29 µM] (inactive)
activity change, negative = cytotoxic [9]: 11.7% [at 0.29 µM] (inactive)
cytotoxicity [6]: -2.12% [at 0.29 µM] (inactive)
activity change, negative = cytotoxic [7]: 0.881% [at 0.29 µM] (inactive)
cytotoxicity increase [8]: -8.99% [at 0.29 µM] (inactive)

NC(N)=NC(=O)Cc1c(Cl)cccc1Cl
Potency [1]: inactive
Potency [2]: inactive
Potency [3]: inactive
activity change, positive = activation ([4]; at 42.5 µM (top of the series)): -1.99% (inactive)
Potency [5]: inactive
Potency [9]: inactive
Potency [6]: inactive
Potency [7]: inactive
Potency [8]: inactive

CC(C)(C)c1cc(C(C)(C)C)c(O)c(C(C)(C)C)c1
Potency [2]: 101 µM (active)
Potency [5]: inactive
Potency [9]: inactive
Potency [6]: inactive
Potency [7]: inactive
Potency [8]: 54.9 µM (active) and 34.7 µM (active)

CC(COc1ccccc1)N(CCCl)Cc1ccccc1 (stereo unspecified)
Potency [1]: 113 µM (active)
Potency [5]: inactive
Potency [6]: inactive
Potency [7]: inactive
Potency [8]: 49.5 µM (active) and 21.3 µM (active)

Nc1cc(S(=O)(=O)O)cc2cc(S(=O)(=O)O)cc(O)c12
Potency [2]: inactive
Potency [5]: inactive
Potency [9]: inactive
Potency [6]: inactive
Potency [7]: inactive
Potency [8]: inactive

c1cc(C(c2ccc(OCC3CO3)cc2)C(c2ccc(OCC3CO3)cc2)c2ccc(OCC3CO3)cc2)ccc1OCC1CO1 (stereo unspecified)
Potency [10]: inactive
Potency [2]: inactive
Potency [3]: inactive
activity change, positive = activation ([4]; at 92.4 µM (top of the series)): -18.6% (inactive) and 0.394% (inactive)
Potency [5]: inactive
Potency [6]: inactive
Potency [7]: inactive
Potency [8]: inactive

CN(C)c1ccc(C(=C2C=CC(=[N+](C)C)C=C2)c2ccccc2)cc1
Potency [3]: 596 nM (active) [middle of 4 runs]
activity change, positive = activation ([4]; at 42.5 µM (top of the series)): -66.6% (inactive) and -76.7% (inactive) and -71.5% (inactive)
activity change, positive = activation ([4]; at 92.4 µM (top of the series)): -71.3% (inactive)
Potency [5]: 11 µM (active) and 8.49 µM (active) and 7.56 µM (active)
Potency [6]: inactive
Potency [8]: 17.4 µM (active) and 9.52 µM (active) and 10.7 µM (active)

CC(C)CCCCCCc1ccc(O)cc1
Potency [2]: 91.4 µM (active) and 56.6 µM (active)
Potency [5]: 22.3 µM (active) and inactive
Potency [9]: 2.23 µM (active)
Potency [6]: inactive
Potency [7]: 25 µM (active) and inactive
Potency [8]: 19.8 µM (active) and 38.9 µM (active)

CC(C)(C)c1ccc(O)c(C(C)(C)C)c1
Potency [2]: 89.4 µM (active)
Potency [3]: 54.3 µM (active) and 61.1 µM (active)
activity change, positive = activation ([4]; at 92.4 µM (top of the series)): -41% (inactive) and -33.5% (inactive)
Potency [9]: 38.7 µM (active)
Potency [6]: inactive
Potency [7]: inactive
Potency [8]: 24.4 µM (active) and 34.7 µM (active)

O=C(O[C@@H]1Cc2c(O)cc(O)cc2O[C@@H]1c1cc(O)c(O)c(O)c1)c1cc(O)c(O)c(O)c1
Potency [2]: inactive
Potency [9]: 7.48 µM (active)
Potency [6]: inactive
Potency [8]: inactive
